In PubChem BioAssay (Tox21):
Values joined by “and” are separate entries in the source; they are usually repeats but may differ in a detail not shown here. Equal entries are not always repeated. Inconclusive results are not listed. More than one record can exist for a structure, and the calls need not agree. Active and inactive are the calls of the source. Unless noted, the call rests on the fitted dose curve; in most records, active means well fitted curve in the direction sought with a large enough effect in the repeat runs; inconclusive means weak or mixed curves; inactive means no such curve, though single readings can be large; an effect the other way counts as inactive or inconclusive.

Legend:
[1] = qHTS assay to identify small molecule agonists of the peroxisome proliferator-activated receptor delta (PPARd) signaling pathway - cell viability counter screen (AID 743211); further: nearly all actives have a fitted effect of over 55% in size; further: potency means the concentration at half of the fitted maximal effect
Procedure, shortened: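 Tox21 library compounds, delivered in DMSO, were incubated 17 h with PPARd-bla HEK293H cells; cytotoxicity was taken from CellTiter-Glo luminescence read 30 min after reagent addition.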

[2] = qHTS assay to identify small molecule antagonists of the peroxisome proliferator-activated receptor delta (PPARd) signaling pathway - cell viability counter screen (AID 743213); further: nearly all actives have a fitted effect of over 50% in size; further: potency means the concentration at half of the fitted maximal effect
Procedure, shortened: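 CellTiter-Glo was added to PPARd-bla HEK293H wells following 17 h compound treatment in the presence of 300 nM L165041. Luminescence was recorded after 30 min at room temperature.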

[3] = target: Bile acid receptor (Homo sapiens) (UniProt Q96RI1); experiment: qHTS assay to identify small molecule antagonists of the farnesoid-X-receptor (FXR) signaling pathway (AID 743217; active means well fitted inhibition curve with a large enough effect in the signal ratio in the repeat runs, not every such curve was filed as active; the % refers to the signal ratio)
Procedure, shortened: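 Antagonist mode: chenodeoxycholic acid at 50 uM final stimulates a UAS-driven beta-lactamase reporter in HEK 293T FXR-bla cells during 16 h, 37C compound exposure. Read-out is FRET substrate fluorescence after 2 h at room temperature.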

[4] = qHTS assay to identify small molecule agonists of the farnesoid-X-receptor (FXR) signaling pathway - cell viability counter screen (AID 743218); further: nearly all actives have a fitted effect of over 45% in size; further: potency means the concentration at half of the fitted maximal effect
Procedure, shortened: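 Viability counter screen in the same wells: CellTiter-Glo luminescence, 30 min room-temperature incubation, measured after the beta-lactamase read. Cells were GeneBLAzer FXR-UAS-bla HEK 293T, compound-treated 16 h at 37C.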

[5] = target: Bile acid receptor (Homo sapiens) (UniProt Q96RI1); experiment: qHTS assay to identify small molecule agonists of the farnesoid-X-receptor (FXR) signaling pathway (AID 743220; active means well fitted activation curve with a large enough effect in the signal ratio in the repeat runs, not every such curve was filed as active; the % refers to the signal ratio)
Procedure, shortened: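 FXR-UAS-bla HEK 293T cells carrying a UAS-driven beta-lactamase reporter were plated for 5 h at 37C/5% CO2, then exposed to DMSO-dissolved Tox21 10K compounds for 16 h at 37C. A LiveBLAzer B/G FRET substrate was loaded for 2 h at room temperature before fluorescence reading.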

[6] = qHTS assay to identify small molecule antagonists of the farnesoid-X-receptor (FXR) signaling pathway - cell viability counter screen (AID 743221; active means well fitted cell-killing curve with a large enough effect in the repeat runs, not every such curve was filed as active; further: nearly all actives have a fitted effect of over 50% in size; further: potency means the concentration at half of the fitted maximal effect)
Procedure, shortened: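 Cytotoxicity is taken from ATP luminescence (CellTiter-Glo, 30 min, room temperature) in FXR-bla HEK 293T cells previously incubated 16 h at 37 C with compound and chenodeoxycholic acid at 50 uM final.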

[7] = qHTS assay to identify small molecule agonists of the vitamin D receptor (VDR) signaling pathway - cell viability counter screen (AID 743224); further: nearly all actives have a fitted effect of over 50% in size; further: potency means the concentration at half of the fitted maximal effect
Procedure, shortened: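 Counter screen run in the same wells as the VDR-bla reporter assay: CellTiter-Glo luminescence, 30 min at room temperature, after 16 h compound treatment at 37C of cells pre-plated for 4 h.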

[8] = qHTS assay to identify small molecule antagonists of the vitamin D receptor (VDR) signaling pathway - cell viability counter screen (AID 743225); further: nearly all actives have a fitted effect of over 50% in size; further: potency means the concentration at half of the fitted maximal effect
Procedure, shortened: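 Same-well multiplex: following 16 h treatment of HEK 293T cells carrying a UAS-driven beta-lactamase reporter with compound and agonist (3 nM final), and a 2 h FRET substrate step, CellTiter-Glo was added and luminescence read after 30 min.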

[9] = qHTS assay to identify small molecule agonists of the NFkB signaling pathway (AID 1159509; active means well fitted curve in the direction sought with a large enough effect in the signal ratio in the repeat runs, not every such curve was filed as active; the % refers to the signal ratio; further: series mostly up to about 61 µM)
Procedure, shortened: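 Pathway activation was measured in ME-180 cells stably expressing beta-lactamase under NF-kB response element control. Substrate cleavage was read as the 460/530 nm emission shift after 5 hr compound incubation.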

[10] = qHTS assay to identify small molecule agonists of the NFkB signaling pathway - cell viability counter screen (AID 1159515; calls by dose curve; further: nearly all actives have a fitted effect of over 55% in size; further: potency means the concentration at half of the fitted maximal effect)
Procedure, shortened: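 Read by CellTiter-Glo luminescence (30 min, room temperature) in the wells also used for the beta-lactamase FRET read. ME-180 NFkB-bla cells at 2,000 per well were plated overnight, then exposed to compound for 5 hr at 37 C.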

[11] = qHTS assay to identify small molecule agonists of the endoplasmic reticulum stress response signaling pathway (AID 1159516; active means well fitted activation curve with a large enough effect in the signal ratio in the repeat runs, not every such curve was filed as active; the % refers to the signal ratio)
Procedure, shortened: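 Ratiometric FRET readout (405 nm excitation; 460 and 530 nm emission) of a beta-lactamase gene driven by the ER stress response element, after 2 hr substrate loading. HeLa ESRE-bla cells were seeded overnight and treated with compounds for only 5 hr at 37 C.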

[12] = qHTS assay to identify small molecule agonists of the endoplasmic reticulum stress response signaling pathway - cell viability counter screen (AID 1159517; calls by dose curve; further: nearly all actives have a fitted effect of over 50% in size; further: potency means the concentration at half of the fitted maximal effect)
Procedure, shortened: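 In parallel with the ESRE reporter read, cytotoxicity was scored by CellTiter-Glo luminescence (30 min, room temperature) on HeLa ESRE-bla cells dosed for 5 hr.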

[13] = qHTS assay to identify small molecule antagonists of the retinoid-related orphan receptor gamma (ROR-gamma) signaling pathway - cell viability counter screen (AID 1159520); further: nearly all actives have a fitted effect of over 50% in size; further: potency means the concentration at half of the fitted maximal effect
Procedure, shortened: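 Tet-on ROR gamma CHO cells were given compounds for 2 hr, then doxycycline hyclate at 1 uM final, and incubated 16 hr at 37 C. Viability was measured as ATP content by CellTiter-Glo luminescence.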

[14] = target: Nuclear receptor ROR-gamma (Homo sapiens) (UniProt P51449); experiment: qHTS assay to identify small molecule antagonists of the retinoid-related orphan receptor gamma (ROR-gamma) signaling pathway (AID 1159521; further: nearly all actives have a fitted effect of over 50% in size; further: potency means the concentration at half of the fitted maximal effect)
Procedure, shortened: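 Inducible-expression reporter assay: doxycycline (1 uM final) switched on RORγ in CHO cells bearing a ROR response element-luciferase construct, with test compounds present from 2 h beforehand. Decreased luminescence after 16 h defined antagonist activity.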

[15] = qHTS assay to identify small molecule agonists of the AP-1 signaling pathway (AID 1159526; calls by dose curve)
[16] = target: Peroxisome proliferator-activated receptor delta (Homo sapiens) (UniProt Q03181); experiment: qHTS assay to identify small molecule agonists of the peroxisome proliferator-activated receptor delta (PPARd) signaling pathway (AID 743212; calls by dose curve)
Procedure, shortened: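 Tox21 library screened in GeneBLAzer PPARd UAS-bla HEK293H cells. After compound treatment at 37 C, a FRET-based beta-lactamase substrate was applied for 2 h and fluorescence recorded.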

[17] = target: Peroxisome proliferator-activated receptor delta (Homo sapiens) (UniProt Q03181); experiment: qHTS assay to identify small molecule antagonists of the peroxisome proliferator-activated receptor delta (PPARd) signaling pathway (AID 743215; active means well fitted inhibition curve with a large enough effect in the signal ratio in the repeat runs, not every such curve was filed as active; the % refers to the signal ratio;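 further: cells stimulated with agonist L165041 at 300 nM final during compound exposure; series mostly up to about 62 µM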)
Procedure, shortened: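 Agonist L165041 (300 nM final) added with compound to PPARd-bla HEK293H UAS-bla reporter cells; 17 h incubation at 37 C. Read-out: LiveBLAzer FRET substrate, 2 h at room temperature, fluorescence intensity.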

[18] = target: Vitamin D3 receptor (Homo sapiens) (UniProt P11473); experiment: qHTS assay to identify small molecule agonists of the vitamin D receptor (VDR) signaling pathway (AID 743222; calls by dose curve)
Procedure, shortened: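 Agonist mode, beta-lactamase reporter: fluorescence from LiveBLAzer B/G FRET substrate (2 h, room temperature) read after 16 h compound treatment at 37 C of VDR-bla cells, which were pre-incubated 4 h after seeding.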

[19] = target: Vitamin D3 receptor (Homo sapiens) (UniProt P11473); experiment: qHTS assay to identify small molecule antagonists of the vitamin D receptor (VDR) signaling pathway (AID 743223; active means well fitted inhibition curve with a large enough effect in the signal ratio in the repeat runs, not every such curve was filed as active; the % refers to the signal ratio)
Procedure, shortened: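 Quantitative HTS in VDR-bla reporter cells stimulated with 1alpha,25-dihydroxyvitamin D3, 3 nM final. Compound exposure 16 h, 37C, 5% CO2. Read-out: beta-lactamase FRET substrate fluorescence, 2 h RT.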

[20] = qHTS assay to identify small molecule agonists of the AP-1 signaling pathway - cell viability counter screen (AID 1159525; calls by dose curve; further: nearly all actives have a fitted effect of over 55% in size)
Procedure, shortened: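 Same-well cytotoxicity counter screen of the Tox21 10K library in ME-180 cells. The readout is ATP-dependent luminescence after 5 h compound treatment. Data are normalised to DMSO and tetra n-octyl ammonium bromide controls.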

Measured: Potency

Chain of Peroxisome proliferator-activated receptor delta (Homo sapiens) (Q03181 whole entry, looked up): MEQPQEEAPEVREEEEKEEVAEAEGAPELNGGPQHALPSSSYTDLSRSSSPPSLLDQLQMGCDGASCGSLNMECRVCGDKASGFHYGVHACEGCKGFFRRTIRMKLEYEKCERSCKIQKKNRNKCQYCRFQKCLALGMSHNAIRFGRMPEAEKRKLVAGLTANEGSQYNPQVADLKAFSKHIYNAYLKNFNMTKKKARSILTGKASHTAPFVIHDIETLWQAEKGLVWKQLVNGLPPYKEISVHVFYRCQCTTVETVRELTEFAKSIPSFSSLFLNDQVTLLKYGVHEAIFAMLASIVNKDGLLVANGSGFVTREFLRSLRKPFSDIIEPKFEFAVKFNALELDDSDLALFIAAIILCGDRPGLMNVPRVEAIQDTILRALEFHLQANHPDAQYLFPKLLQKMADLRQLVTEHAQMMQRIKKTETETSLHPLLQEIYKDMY
Chain of Vitamin D3 receptor (Homo sapiens) (P11473 whole entry, looked up): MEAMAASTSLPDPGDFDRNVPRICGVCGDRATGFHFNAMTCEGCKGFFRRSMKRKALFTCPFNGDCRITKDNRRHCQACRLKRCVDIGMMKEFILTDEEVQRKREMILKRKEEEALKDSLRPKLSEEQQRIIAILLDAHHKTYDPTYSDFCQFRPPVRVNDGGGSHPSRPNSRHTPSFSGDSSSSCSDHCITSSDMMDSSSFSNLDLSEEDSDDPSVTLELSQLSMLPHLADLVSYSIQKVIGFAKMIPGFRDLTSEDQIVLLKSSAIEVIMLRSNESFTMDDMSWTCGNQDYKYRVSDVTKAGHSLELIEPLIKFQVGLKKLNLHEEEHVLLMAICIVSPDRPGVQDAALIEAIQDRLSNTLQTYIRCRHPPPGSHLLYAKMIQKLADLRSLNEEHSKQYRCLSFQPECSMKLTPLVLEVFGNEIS
Chain of Bile acid receptor (Homo sapiens) (Q96RI1 whole entry, looked up): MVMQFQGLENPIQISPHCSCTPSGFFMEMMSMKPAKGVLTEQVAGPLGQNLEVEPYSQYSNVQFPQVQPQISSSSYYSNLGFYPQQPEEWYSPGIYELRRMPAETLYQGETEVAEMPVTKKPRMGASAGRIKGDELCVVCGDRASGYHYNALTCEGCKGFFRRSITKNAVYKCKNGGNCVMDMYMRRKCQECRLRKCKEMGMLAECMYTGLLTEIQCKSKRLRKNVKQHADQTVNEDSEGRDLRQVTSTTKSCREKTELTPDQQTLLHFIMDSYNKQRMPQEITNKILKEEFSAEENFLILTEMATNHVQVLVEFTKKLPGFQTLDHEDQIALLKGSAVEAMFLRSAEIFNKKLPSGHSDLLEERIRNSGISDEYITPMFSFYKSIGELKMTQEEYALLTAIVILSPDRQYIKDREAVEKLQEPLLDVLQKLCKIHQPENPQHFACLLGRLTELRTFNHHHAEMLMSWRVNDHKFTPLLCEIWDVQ

CCC(C)(c1ccc(O)cc1)c1ccc(O)cc1
inactive: [2] | [3] | [4] | [5] | [6] | [7] | [8] | [9] | [10] | [11] | [12] | [13] | [15]
54.9 µM (active) and inactive: [1]
active: [14] 54.4 µM

CCC(CC)Nc1c([N+](=O)[O-])cc(C)c(C)c1[N+](=O)[O-]
inactive: [1] | [16] | [2] | [17] | [3] | [4] | [5] | [6] | [18] | [19] | [7] | [8] | [9] | [10] | [12] | [13] | [14] | [20]

Oc1cc(Cl)ccc1Oc1ccc(Cl)cc1Cl
22.4 µM (active) and inactive: [10]
active: [4] 42.1 µM | [6] 56.2 µM | [7] 20 µM | [8] 7.08 µM and 23.9 µM | [12] 20 µM | [13] 31.4 µM and 29.8 µM | [14] 15.7 µM and 23.7 µM
28 µM (active) and inactive: [2]
inactive: [16] | [17] | [18] | [19] | [9] | [11]

CCOP(=S)(OCC)O/N=C(\C#N)c1ccccc1
inactive: [1] | [16] | [17] | [3] | [4] | [5] | [6] | [18] | [19] | [7] | [8] | [9] | [10] | [11] | [12] | [13] | [14]

CC(C)=CC1C(C(=O)OCc2coc(Cc3ccccc3)c2)C1(C)C (stereo not drawn)
active: [14] 48.6 µM
inactive: [1] | [16] | [2] | [17] | [3] | [4] | [5] | [6] | [18] | [19] | [7] | [8] | [9] | [11] | [12] | [13] | [20] | [15]

CC(C)(c1cc(Cl)c(O)c(Cl)c1)c1cc(Cl)c(O)c(Cl)c1
active: [12] 43.7 µM and 43.6 µM
inactive: [16] | [2] | [17] | [4] | [6] | [18] | [19] | [7] | [8] | [9] | [10] | [11] | [13] | [14]

CCCCN(CC)c1c([N+](=O)[O-])cc(C(F)(F)F)cc1[N+](=O)[O-]
inactive: [1] | [16] | [2] | [17] | [4] | [6] | [18] | [19] | [7] | [8] | [9] | [10] | [12] | [13] | [14] | [20] | [15]

O=C(CCl)c1ccccc1
inactive: [1] | [16] | [2] | [17] | [4] | [6] | [18] | [19] | [7] | [8] | [9] | [10] | [11] | [12] | [15]
inactive and 54.5 µM (active): [14]
inactive and 61.1 µM (active): [13]

CCC(C)c1cc([N+](=O)[O-])cc([N+](=O)[O-])c1O (stereo not drawn)
inactive: [1] | [2] | [17] | [3] | [4] | [5] | [6] | [18] | [19] | [7] | [8] | [9] | [10] | [11] | [12] | [13] | [15]
inactive and 7.7 µM (active): [14]

O=C(NC(=O)c1c(F)cccc1F)Nc1ccc(Cl)cc1
inactive: [16] | [2] | [3] | [4] | [5] | [6] | [18] | [19] | [7] | [8] | [9] | [10] | [12] | [13] | [14] | [20] | [15]

CCN(CC)C(=O)SCc1ccc(Cl)cc1
inactive: [2] | [3] | [5] | [6] | [18] | [19] | [7] | [8] | [9] | [10] | [11] | [12] | [13] | [14] | [15]

O=[N+]([O-])c1cccc2ccccc12
inactive: [1] | [16] | [2] | [17] | [4] | [6] | [7] | [8] | [9] | [11] | [12] | [13] | [14] | [20] | [15]

Nn1cnnc1
inactive: [1] | [16] | [2] | [17] | [4] | [6] | [18] | [19] | [7] | [8] | [9] | [11] | [12] | [13] | [14] | [20] | [15]

CCCCNC(=O)n1c(NC(=O)OC)nc2ccccc21
inactive: [2] | [4] | [5] | [6] | [18] | [7] | [8] | [9] | [10] | [11] | [12] | [13] | [14] | [15]

ClC1C(Cl)C(Cl)C(Cl)C(Cl)C1Cl (stereo not drawn)
inactive: [1] | [16] | [2] | [17] | [3] | [4] | [5] | [6] | [7] | [8] | [9] | [11] | [12] | [13] | [20] | [15]
55.4 µM (active) and inactive: [10]

COc1ccc(C(CN(C)C)C2(O)CCCCC2)cc1 (stereo not drawn)
inactive: [1] | [16] | [2] | [17] | [4] | [6] | [18] | [19] | [7] | [8] | [9] | [10] | [11] | [12] | [13] | [20] | [15]
